Experimental findings from the supplement of paper PMC6089552 are described below.

About 300 (9.4%) of roughly 3,200 compounds showed activity. The entries come from a sample that favours actives as a whole.

The assay deals with A673/TR/shEF. Description: cell viability (LOESS-normalised, relative to median of negative controls) (log2 ratio); higher = more viable cells (less compound effect), active = hit call of the paper (over 3 MAD below the median). The conditions noted are these: treatment time: 72 h. Summed up:
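Doxycycline, present or absent from 24 h before compounds, was used to induce EWS-FLI1 shRNA knockdown in A673/TR/shEF Ewing sarcoma cells at 1,500 per well in 384-well plates. Cells then received library compounds at two or more concentrations, or DMSO controls, for three days. Viability was measured by CellTiter-Glo luminescence on an Envision reader, and per-plate LOESS correction, division by the negative-control median and log2 transformation followed.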

The mark [1] stands for this setting: 0.25 µM, library screen: screen1, EWS-FLI1 expression: high (no doxycycline).
Setting [2] is: 0.25 µM, library screen: screen1, EWS-FLI1 expression: low (doxycycline-induced shRNA knockdown).
[3] abbreviates: 2.5 µM, library screen: screen1, EWS-FLI1 expression: high (no doxycycline).
Where [4] appears, read: 2.5 µM, library screen: screen1, EWS-FLI1 expression: low (doxycycline-induced shRNA knockdown).
Setting [5] is: 0.103 µM, library screen: screen3, EWS-FLI1 expression: high (no doxycycline).
[6] abbreviates: 0.103 µM, library screen: screen3, EWS-FLI1 expression: low (doxycycline-induced shRNA knockdown).
The mark [7] stands for this setting: 0.308 µM, library screen: screen3, EWS-FLI1 expression: high (no doxycycline).
[8] abbreviates: 0.308 µM, library screen: screen3, EWS-FLI1 expression: low (doxycycline-induced shRNA knockdown).
The mark [9] stands for this setting: 0.926 µM, library screen: screen3, EWS-FLI1 expression: high (no doxycycline).
Where [10] appears, read: 0.926 µM, library screen: screen3, EWS-FLI1 expression: low (doxycycline-induced shRNA knockdown).
Where [11] appears, read: 2.8 µM, library screen: screen3, EWS-FLI1 expression: high (no doxycycline).
The mark [12] stands for this setting: 2.8 µM, library screen: screen3, EWS-FLI1 expression: low (doxycycline-induced shRNA knockdown).
Setting [13] is: 8.3 µM, library screen: screen3, EWS-FLI1 expression: high (no doxycycline).
Setting [14] is: 8.3 µM, library screen: screen3, EWS-FLI1 expression: low (doxycycline-induced shRNA knockdown).
Setting [15] is: 25 µM, library screen: screen3, EWS-FLI1 expression: high (no doxycycline).
[16] abbreviates: 25 µM, library screen: screen3, EWS-FLI1 expression: low (doxycycline-induced shRNA knockdown).

Regarding `COc1ccc(-c2cc(=O)c3c(OC)cc(OC)cc3o2)cc1`, the “cell viability (log2)” value runs as follows: under setting [1], 0.0279 (inactive); under setting [2], 0.0681 (inactive); under setting [3], 0.0807 (inactive); under setting [4], 0.22 (inactive).
The matching figures for `CC(=O)Oc1cc(C)c2c(c1C(OC(C)=O)OC(C)=O)Oc1c(c(C)c(OC(C)=O)c3c1C(OC(C)=O)OC3=O)OC2=O` (stereo not given): 0.0407 (inactive), 0.0968 (inactive), 0.0425 (inactive) and 0.133 (inactive).
For `CC1(C)CC[C@]2(C)CC[C@]3(C)C(=CC[C@@H]4[C@@]5(C)CC[C@H](O)C(C)(C)[C@@H]5CC[C@]43C)[C@@H]2C1`, in that order: 0.0903 (inactive), 0.0065 (inactive), 0.1 (inactive) and 0.118 (inactive).
The matching figures for `COC1=C[C@@H](C)[C@@H]2C[C@H]3OC(=O)C[C@H]4C(C)=C(OC)C(=O)[C@H]([C@@]2(C)C1=O)[C@@]34C`: 0.0742 (inactive), 0.006 (inactive), 0.146 (inactive) and 0.0264 (inactive).
With `Cc1ccc(C(=O)Nc2ccc(CN3CCN(C)CC3)c(C(F)(F)F)c2)cc1C#Cc1cnc2cccnn12`, the “cell viability (log2)” value reads like this: under setting [5], -0.0141 (inactive); under setting [6], 0.111 (inactive); under setting [7], -0.0138 (inactive); under setting [8], 0.169 (inactive); under setting [9], -0.202 (active); under setting [10], 0.218. Further, the “cell viability (log2)” value was -0.252 (active) under setting [11]; 0.093 (inactive) under setting [12]; -0.655 (active) under setting [13]; -0.442 (active) under setting [14]; -1.59 (active) under setting [15]; -1.35 (active) under setting [16].
Take `CC(C)c1c(O)ccc2c1CCC1[C@@](C)(C(=O)O)CCC[C@]21C` (stereo not given in full): the “cell viability (log2)” value reads like this: under setting [1], 0.0397 (inactive); under setting [2], 0.152 (inactive); under setting [3], 0.0988 (inactive); under setting [4], 0.234 (inactive).
For `C=C(C)/C=C1/C=CC(=O)C(C)=C1`, in that order: 0.0888 (inactive), 0.0664 (inactive), 0.0231 (inactive) and 0.158 (inactive).
For `CCCCOc1ccc(CC(=O)NO)cc1`, in that order: 0.0397 (inactive), 0.0519 (inactive), 0.124 (inactive) and 0.116 (inactive).
Consider `CCCSc1ccc2nc(NC(=O)OC)[nH]c2c1`, for which the “cell viability (log2)” value (0.025 µM, library screen: screen2, EWS-FLI1 expression: high (no doxycycline)) is 0.0864 (inactive); the “cell viability (log2)” value (0.025 µM, library screen: screen2, EWS-FLI1 expression: low (doxycycline-induced shRNA knockdown)) is 0.0115 (inactive); the “cell viability (log2)” value under setting [5] was 0.197 (inactive); the “cell viability (log2)” value under setting [6] is -0.0327 (inactive); the “cell viability (log2)” value under setting [1] was -0.206 (active); the “cell viability (log2)” value under setting [2] was -0.0499 (inactive). The “cell viability (log2)” value was 0.0348 (inactive) (0.25 µM, library screen: screen2, EWS-FLI1 expression: high (no doxycycline)); 0.051 (inactive) (0.25 µM, library screen: screen2, EWS-FLI1 expression: low (doxycycline-induced shRNA knockdown)); 0.0506 (inactive) under setting [7]; 0.123 (inactive) under setting [8]; 0.0609 (inactive) under setting [9]; 0.0788 (inactive) under setting [10]. Besides, the “cell viability (log2)” value is -1.99 (active) under setting [3]; -1.04 (active) under setting [4]; 0.158 (inactive) (2.5 µM, library screen: screen2, EWS-FLI1 expression: high (no doxycycline)); 0.0631 (inactive) (2.5 µM, library screen: screen2, EWS-FLI1 expression: low (doxycycline-induced shRNA knockdown)); -0.524 (active) under setting [11]; 0.00738 (inactive) under setting [12]. Moreover, the “cell viability (log2)” value is -1.81 (active) under setting [13]; -0.886 (active) under setting [14]; -1.74 (active) (25 µM, library screen: screen2, EWS-FLI1 expression: high (no doxycycline)); -0.157 (active) (25 µM, library screen: screen2, EWS-FLI1 expression: low (doxycycline-induced shRNA knockdown)); -2.99 (active) under setting [15]; -1.16 (active) under setting [16].
As to `CCCOc1ccc2nc(NC(=O)OC)[nH]c2c1`, the “cell viability (log2)” value runs as follows: under setting [1], 0.0532 (inactive); under setting [2], 0.106 (inactive); under setting [3], -0.659 (active); under setting [4], -0.0137 (inactive).
The matching figures for `O=c1cccc2c([C@H]3Oc4cc(O)cc(O)c4C[C@H]3O)cc(O)c(O)c2c1O`: 0.06 (inactive), 0.00163 (inactive), 0.108 (inactive) and 0.0999 (inactive).
In the case of `N#C/C(=C\c1cc(Cl)cc(Cl)c1)c1cccnc1`, the “cell viability (log2)” value is 0.0512 (inactive) (0.025 µM, library screen: screen1, EWS-FLI1 expression: high (no doxycycline)); 0.0254 (inactive) (0.025 µM, library screen: screen1, EWS-FLI1 expression: low (doxycycline-induced shRNA knockdown)); 0.126 (inactive) under setting [1]; 0.0849 (inactive) under setting [2]; 0.0839 (inactive) under setting [3]; 0.0837 (inactive) under setting [4]. Also, the “cell viability (log2)” value (25 µM, library screen: screen1, EWS-FLI1 expression: high (no doxycycline)) was -0.0133 (inactive) and the “cell viability (log2)” value (25 µM, library screen: screen1, EWS-FLI1 expression: low (doxycycline-induced shRNA knockdown)) is 0.21 (inactive).
